Reference: PubChem BioAssay (NCI)
Compounds without any hit were thinned out: in the full panel of roughly 79,000, 15% have a hit. Unmarked numbers belong to inactive results. Active and inactive are the calls of the source. No stated cut-off is given here; in the data, active means growth inhibition above about 70%; inactive means the rest.

Assay: NCI Yeast Anticancer Drug Screen. Data for the sgs1 mgt1 strain (AID 161);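 further: 0% = growth of cultures given vehicle only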
Settings: S. cerevisiae sgs1 mgt1 strain, at 50.0 µM, active compounds read high
In short: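 Yeast cells carrying a defined DNA-repair defect were exposed to test compounds. Growth inhibition was measured relative to vehicle-treated controls.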

In the case of `O=C1C(Br)=C(Br)C(=O)C2=C1C1c3ccccc3C2c2ccccc21`, the growth inhibition is reported as 97.8% (active).
In the case of `O=C(Nc1ccc(Cl)c(Cl)c1)Oc1ccc(-c2ccccc2)cc1`, the growth inhibition is reported as 93.2% (active).

First: O=C(O)Cc1ccc2ccccc2c1
Second: COc1cccc(Oc2cccc[n+]2CC(C)=O)c1
The growth inhibition of the first is higher: 20.6% for the first, 3.75% for the second.

First: O=c1[nH]c2cc(Br)c(Br)cc2c2ccc(Br)cc12
Second: COC(=O)C1(OC)C(=O)NC2=C1C(=O)c1ccccc1C2=O (configuration not stated)
The growth inhibition of the first is higher: 13.7% for the first, -4.1% for the second.

First: O=C(C[n+]1cccc(CO)c1)c1ccc(-c2ccc(C(=O)C[n+]3cccc(CO)c3)cc2)cc1
Second: O=C(O)C(c1ccc(-c2ccccc2)cc1)C1CCCCC1 (configuration not stated)
The growth inhibition of the first is lower: 31.7% for the first, 50.2% for the second.

Going from `COC(=O)/C=C(/C=C1/C(C#N)=C(N)N(c2ccc(Cl)cc2)C1(C)/C(=C/C(=O)OC)C(=O)OC)C(=O)OC` (configuration not stated) to `CCOC(=O)C1=C(Nc2ccc(F)cc2)C(=O)N(C(C)(C)C)C1`, the growth inhibition rises from 2.5% to 27.5%.

Compared with `CCNc1ccc(C)cc1`, `Cc1ccc(S(=O)(=O)Cc2c(C)cc(C)cc2C)cc1` is lower in growth inhibition: 0.1% for the first, -2.25% for the second.

Going from `Cc1cc(O)c(/C=N/c2nc(-c3ccc([N+](=O)[O-])cc3)cs2)c(=O)o1` to `O=C(Cc1csc(N=Nc2c(O)[nH]c3ccccc23)n1)Nc1ccccc1`, the growth inhibition falls from 40.8% to -6.35%.

First: Nc1ccc(S(=O)(=O)Nc2ccccn2)cc1
Second: O=C1Nc2ccccc2C1O (configuration not stated)
The growth inhibition of the first is higher: -13.1% for the first, -37.5% for the second.

Work on `COc1cc(/C=N/NC(N)=S)cc(OC)c1` yielded a growth inhibition of -15.1%.
